From PubChem BioAssay (NCI)
The panel holds about 79,000 compounds, 15% with a hit somewhere; the sample as a whole holds those more often. Rule as the data show it: active = growth inhibition above about 70%; inactive = the rest.

Legend:
[1] = NCI Yeast Anticancer Drug Screen. Data for the rad50 strain (AID 155);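 also: 0% = growth of vehicle-only cultures of the same strain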; details: S. cerevisiae rad50 strain growth inhibition; at 50.0 µM; stronger effect = higher value
Method in brief: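 Genetically altered yeast (DNA repair pathway); compound treatment; growth inhibition vs vehicle ctrl.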

[2] = NCI Yeast Anticancer Drug Screen. Data for the mec2-1 strain (AID 157); details: S. cerevisiae mec2-1 strain, at 50.0 µM, stronger effect = higher value
Method in brief: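 Strain: mec2-1 (DNA repair/cell cycle alteration). Compound exposure, then growth measured; inhibition expressed relative to vehicle.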

[3] = NCI Yeast Anticancer Drug Screen. Data for the sgs1 mgt1 strain (AID 161);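 also: 0% = growth of cultures given vehicle only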; details: S. cerevisiae sgs1 mgt1 strain, at 50.0 µM, stronger effect = higher value
Method in brief: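 Inhibition of yeast growth, normalised to vehicle-treated controls, is reported for a strain bearing genetic alterations in DNA damage repair.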

[4] = NCI Yeast Anticancer Drug Screen. Data for the cln2 rad14 strain (AID 165);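 also: 0% = growth equal to vehicle treated cultures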; details: S. cerevisiae cln2 rad14 strain, at 50.0 µM, stronger effect = higher value
Method in brief: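 Compounds are applied to the cln2 rad14 yeast strain, and growth is then compared with that of vehicle-treated cultures to give inhibition.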

[5] = NCI Yeast Anticancer Drug Screen. Data for the bub3 strain (AID 167); details: S. cerevisiae bub3 mutant strain, at 50.0 µM, stronger effect = higher value
Method in brief: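 Yeast carrying a defined mutation is treated with each compound, and growth is compared with that of vehicle-exposed cells to give inhibition.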

[6] = NCI Yeast Anticancer Drug Screen. Data for the mlh1 rad18 strain (AID 175); details: S. cerevisiae mlh1 rad18 strain growth inhibition; at 50.0 µM; stronger effect = higher value
Method in brief: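 Read-out is yeast growth inhibition, calculated against vehicle-only controls. The compound was applied to a strain engineered with DNA damage repair alterations.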

Measured: growth inhibition

COc1cc2c(c(OC)c1OC)-c1ccc(SC)c(=O)cc1[C@@H](NC1OC(CO)C(O)C(O)C1O)CC2 (some centres not stated)
inactive: [1] -10.6% | [2] -1.85% | [3] 5.25% | [4] 6.2% | [5] 5.05% | [6] 3.45%

CCOC(=O)c1ccc(C(C)(C)C)cc1
inactive: [1] 20.4% | [2] -6.65% | [3] 2.5% | [4] -45.5% | [5] 0.4% | [6] 6.5%

Cc1ccc[n+](CCC(N)=O)c1
inactive: [1] -18.4% | [2] -41.4% | [3] -10.8% | [4] 1.2% | [5] -16.1% | [6] -6.75%

CCCCOC(=O)c1ccccc1O
inactive: [1] 9.35% | [2] -0.8% | [3] -13.8% | [4] -3.05% | [5] 0.85% | [6] 20.5%

NNC(=O)N/N=C1\C(=O)N(c2nccs2)C(=O)C(=O)C1c1nc2ccccc2s1 (configuration not stated)
inactive: [1] -26.1% | [2] -21.8% | [3] -33% | [4] 10.8% | [5] -5.15% | [6] -19.4%

CC(C)C1CCC(C)C(O)C1 (configuration not stated)
inactive: [1] 26.7% | [2] 6.35% | [3] 8.55% | [4] 8.9% | [5] -0.55% | [6] 12.8%

COc1cc(C(=O)NC(=S)NCc2ccncc2)cc(OC)c1OC
inactive: [1] 9.6% | [2] 4.75% | [3] -4.65% | [4] -11.2% | [5] 34.2% | [6] 19.7%

COC(=O)c1cccc([N+](=O)[O-])c1
inactive: [1] -11.3% | [2] -5.7% | [3] -4.7% | [4] -31.3% | [5] -0.4% | [6] -9.9%

Cc1[nH]nc(C(N)=O)c1[N+](=O)[O-]
inactive: [1] -0.75% | [2] 4.95% | [3] 20.2% | [4] -36.8% | [5] -6.7% | [6] 0.35%

NC(=O)c1cc2c3ccccc3ccn2c1-c1ccccc1
inactive: [1] 35.8% | [2] 27.2% | [3] 46.7% | [4] 62.6% | [5] 64% | [6] 60%

CC(=O)c1cccc(NS(=O)(=O)c2ccc(C)cc2)c1
inactive: [1] -4.85% | [2] -21.2% | [3] -18.1% | [4] -36.7% | [5] -7.9% | [6] 35.9%

Nc1ccc(F)cc1F
inactive: [1] 6% | [2] -2.25% | [3] -3.7% | [4] -27.1% | [5] 18.1% | [6] 7.35%

O=C(O)c1ccccc1Cc1ccc2c(c1)CCCC2
inactive: [1] 17.4% | [2] 12.2% | [3] -4.6% | [4] -28.9% | [5] 25.7% | [6] 47.3%

NNC(=O)c1ccccc1N
inactive: [1] -1.8% | [2] 4.35% | [3] 27.1% | [4] -11.2% | [5] -2% | [6] -1.55%

S=C(Sc1ccc(Cl)cc1)Sc1ccc(Cl)cc1
inactive: [1] 46.5% | [2] 19.9% | [3] 54% | [4] 23.1% | [5] 29.6% | [6] 24.1%

OCc1cccnc1
inactive: [1] -6.3% | [2] -36.9% | [3] 15.3% | [4] 9.55% | [5] -18.5% | [6] 5.75%

Cn1c(=O)c2[nH]c(CCCCC(=O)O)nc2n(C)c1=O
inactive: [1] -7.8% | [2] -13.2% | [3] -34.1% | [4] -20.9% | [5] -39.4% | [6] 4.2%

CN(C)CCOC(=O)Nc1ccc(Cc2ccc(NC(=O)OCCN(C)C)cc2)cc1
inactive: [1] -2.1% | [2] -25.2% | [3] -1.75% | [4] 8.25% | [5] 8.7% | [6] 8.3%

CC1CN(CCO)CC(C)O1 (configuration not stated)
inactive: [1] -14.1% | [2] -26.8% | [3] 4.05% | [4] 5% | [5] -1.15% | [6] -10.2%

CCCCCCCCCCCCCCCCOc1ccccc1NC(=O)CC(C)=O
inactive: [1] -8.7% | [2] -18.9% | [3] -9.1% | [4] -5.85% | [5] -5.3% | [6] -3.95%

NC(=O)N1CCOCC1
inactive: [1] 15.2% | [2] -7.9% | [3] -12.9% | [4] -27.4% | [5] -14.3% | [6] 17.9%

Cc1[nH]c(=S)[nH]c(=O)c1C
inactive: [1] -5.1% | [2] -28.3% | [3] -35.6% | [4] -3.4% | [5] -34.4% | [6] -1.7%
